Measured values: PubChem BioAssay AID588342 (National Center for Advancing Translational Sciences (NCATS), 2011)
Where “and” joins values, the source holds several entries; their conditions need not be identical. Identical values can stand only once. Screen size: about 360,000 compounds; about 25,000 (6.9%) were called active. Not shown: some 9% with an inconclusive outcome. This is one part of a sample in which actives are shown more often than they occur. Unmarked numbers belong to inactive results. Calls follow the shape of the dose curve; as a rule, active = well fitted inhibition curve with a large enough effect; inconclusive = small, poorly fitted or top-dose-only effect; inactive = flat fitted curve, though single readings scatter.

Target: Luciferin 4-monooxygenase (Photinus pyralis) (UniProt P08659)
Sequence (P08659 whole entry, looked up): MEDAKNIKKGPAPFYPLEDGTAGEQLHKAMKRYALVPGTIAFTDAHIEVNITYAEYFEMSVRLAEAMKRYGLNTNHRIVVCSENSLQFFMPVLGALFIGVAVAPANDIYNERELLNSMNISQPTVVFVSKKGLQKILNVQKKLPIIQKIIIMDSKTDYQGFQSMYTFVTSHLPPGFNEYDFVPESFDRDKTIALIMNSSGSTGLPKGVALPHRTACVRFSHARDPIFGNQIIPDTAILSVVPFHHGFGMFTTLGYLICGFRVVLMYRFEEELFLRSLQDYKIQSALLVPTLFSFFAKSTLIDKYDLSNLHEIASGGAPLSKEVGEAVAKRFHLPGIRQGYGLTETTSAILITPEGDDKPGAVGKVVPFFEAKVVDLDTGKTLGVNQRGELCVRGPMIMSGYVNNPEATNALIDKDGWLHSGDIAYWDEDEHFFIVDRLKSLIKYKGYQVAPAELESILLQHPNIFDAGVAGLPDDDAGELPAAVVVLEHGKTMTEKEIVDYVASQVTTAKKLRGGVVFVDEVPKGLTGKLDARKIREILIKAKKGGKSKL
Assay: qHTS profiling assay for firefly luciferase inhibitor/activator using purifed enzyme and Km concentrations of substrates (counterscreen for miR-21 project); also: nearly all actives have a fitted effect of over 55% in size;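 as to activity change, negative = inhibition: plate controls were vehicle for no effect and reference inhibitor for full effect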
Conditions: purified FLuc, luminescence inhibition; series mostly up to 57.5 µM; activity change, negative = inhibition: at the top concentration
Procedure, shortened: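 Purified P. pyralis luciferase, 10 nM final, with Km-level 10 uM D-luciferin and 10 uM ATP in 50 mM Tris acetate pH 7.5, 10 mM Mg acetate, 0.01% Tween-20, 0.05% BSA; 6-point qHTS titration about 60 µM downward; luminescence read.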
Potency is read from the fitted curve at half-maximal effect.

SMILES | activity change, negative = inhibition [%] | Potency
COc1ccc(/C=N/OCC(=O)N(Cc2ccccc2)c2ccccc2C(=O)O)cc1 | 1.35 | –
O=C(NC1CCN(Cc2ccccc2)CC1)c1ccc(Cn2c(=O)c3ccccc3n(Cc3cccc(F)c3)c2=O)cc1 | -5.59 | –
COC(=O)c1cnc(Nc2cc(C)ccc2OC)c2ccccc12 | -11.7 | –
COc1ccc(C(=O)Nc2c(Cl)cc(Cl)cc2C(=O)N2CCC(C)CC2)cc1 | 1.11 | –
O=C(Nc1ccnc(-c2ccncc2)n1)c1cccs1 | -1.5 | –
CCCc1nc(NCc2ccc3c(c2)OCO3)c2nnn(Cc3ccccc3Cl)c2n1 | -0.879 | –
O=C(NCCc1ccc(F)cc1)c1n[nH]c2ccccc12 | – | 16.9 µM (active)
CCCCC(CC)CNC(=O)C1CCN(S(=O)(=O)c2cccc3nsnc23)CC1 (stereo unspecified) | -6.3 | –
COc1ccc(NC(=O)c2ccc(C#CC(C)(C)O)cc2)cc1 | -18.6 | –
CCn1c(=O)c(=O)[nH]c2c(=O)oc3ccc(S(=O)(=O)Nc4ccc(OC)cc4)cc3c21 | 1.02 | –
COc1ccccc1C(=O)OCC(=O)NCCNC(=O)COC(=O)c1ccccc1OC | -0.745 | –
Cc1ccc(-c2nn(-c3ccccc3)cc2C(=O)NCCCN2CCCC2=O)cc1 | – | 21.3 µM (active)
Cc1ccc(-n2c(=O)c3cccnc3n2CC(=O)NCc2ccc(F)cc2)cc1C | -12.7 | –
COc1ccccc1N1CCN(C(CNC(=O)C(=O)NCc2ccc(C)cc2)c2cccnc2)CC1 (stereo unspecified) | -12.7 | –
Cc1ccc(C)c(NC(=O)CSC2=Nc3ccccc3N=C(c3ccc(F)cc3)C2)c1 | -5.62 | –
NC(=O)c1ccsc1NC(=O)COC(=O)COc1ccc(C=O)cc1 | 6.4 | –
N=C1/C(=C/c2cccn2-c2cccc([N+](=O)[O-])c2)C(=O)N=C2SC=CN12 | 4.38 | –
COC(=O)c1ccc(NC(=O)c2cccc3c2C(=O)N(C2CCCCC2)C3)cc1 | 0.21 | –
CC(=O)c1c(C)[nH]c(C(=O)COc2ccc3c(C)cc(=O)oc3c2)c1C | 5.31 | –
CCc1ccnc(NC(=O)Nc2ccc(OCc3ccccc3)cc2)c1 | -2.87 | –
Cc1cccc(CSc2ccc(-c3cccs3)nn2)c1 | – | 12 µM (active) and 8.49 µM (active)
COc1ccc(N2CCN(Cc3nc4c(c(=O)[nH]c(=O)n4C)n3Cc3ccc(Cl)cc3)CC2)cc1 | -1.19 | –
COc1ccccc1C(CNC(=O)c1ccc(C)c(S(=O)(=O)N2CCCCC2)c1)N(C)C (stereo unspecified) | -2.16 | –
CCOc1ccc(NC(=O)CN(C)C(=O)Cn2c(=O)cnc3ccccc32)cc1OCC | 3.02 | –
Cc1ccc(/C=N/NC(=O)c2sccc2OCc2ccc(F)cc2)cc1 | – | 1.35 µM (active)
COC(=O)[C@H](CCSC)NC(=O)Nc1ccc(OC)cc1 | 0.815 | –

SMILES | activity change, negative = inhibition [%] | Potency
NS(=O)(=O)c1ccc(CCNS(=O)(=O)c2cccc3cccnc23)cc1 | 0.297 | –
Cc1onc(-c2ccccc2)c1C(=O)Nc1ccccc1C#N | 9.37 | –
CC(C)c1ccc(NC(=O)Cn2nnc(C(=O)NCCc3ccccc3)c2N)cc1 | -5.02 | –
Cc1ccc(OCc2nc3ccccc3n2C)cc1 | – | 3.01 µM (active)
Cc1ccc(S(=O)(=O)CCC(=O)OCC(=O)NCCc2ccc(S(N)(=O)=O)cc2)cc1 | 0.363 | –
COc1ccc(-c2nnn(Cc3nc(N)nc(N4CCCCC4)n3)n2)cc1 | 0.313 | –
Cc1ccccc1C(=O)Nc1ccccc1NC(=O)c1ccccc1C | -0.392 | –
O=C(/C=C/c1ccco1)Nc1ccc(Oc2ccccc2)cc1 | – | 6.01 µM (active)
CCC(Sc1nc2n[nH]c(C)c2c(=N)n1-c1ccccc1Cl)C(=O)N(CC)CC (stereo unspecified) | 5.14 | –
Cc1cccc(N(C)C(=O)CS(=O)(=O)c2cccc3nsnc23)c1 | -0.386 | –
Cc1nc2sc(C(=O)c3ccccc3)c(N)c2c2c1CCCC2 | – | 10.7 µM (active)
Cc1ccccc1CCNC(=O)C1CCN(c2nc3ccccc3nc2C(F)(F)F)CC1 | -6.81 | –
Cc1ccc(-n2c(SCC(=O)Nc3ccc4c(c3)OCO4)nnc2-c2ccoc2C)cc1 | -0.842 | –
Cc1cc(C)c(S(=O)(=O)N2CCC(C(=O)OCc3c(C)noc3C)CC2)c(C)c1 | 1.69 | –
CNC(=O)COC(=O)c1cc(-c2ccc(OC)cc2)nc2ccccc12 | – | 5.36 µM (active)
Cc1ccc(/C=N/NC(=O)c2cc3ccccc3cc2O)o1 | – | 9.53 µM (active)
CCOc1ccc(C(=O)CCC(=O)NC2=NCCS2)cc1 | -14 | –
O=C(COc1ccc(Cl)cc1)N(Cc1ccco1)Cc1ccco1 | -19.8 | –
Cc1ccc2oc(=O)c3cnn(CC(=O)N4CCCCCC4)c3c2c1 | – | inactive
N=c1oc2ccccc2cc1C(=O)N/N=C/c1ccccc1 | – | 1.35 µM (active)
Cc1ccc(F)cc1NC(=O)c1ccc2c(c1)OCO2 | -3.24 | –
COC(=O)c1cc(NC2c3ccccc3C(=O)N2c2ccc(Cl)cn2)cc(C(=O)OC)c1 (stereo unspecified) | – | 6.01 µM (active)
O=C(N/N=C\c1cccc(Br)c1)c1ccccc1-n1cccc1 | 0.179 | –
Cc1cc(C)cc(NC(=O)CCCc2nc(-c3ccccc3Cl)no2)c1 | 5.49 | –
Cc1nnc(NC(=O)C(c2ccccc2)c2ccccc2)s1 | -1.25 | –
Cc1[nH]n(-c2ccccc2)c(=O)c1N=Nc1ccccc1C(=O)N1CCCCC1 | -2.84 | –

SMILES | activity change, negative = inhibition [%] | Potency
CCCCN1C(=O)CC(N2CCOCC2)C1=O (stereo unspecified) | -0.0203 | –
CCOC(=O)c1ccc(CS(=O)c2ccc(Cl)cc2)o1 (stereo unspecified) | 2.9 | –
Fc1ccc(-n2ncc3c(Nc4ccc(Oc5ccccc5)cc4)ncnc32)cc1 | -2.7 | –
Cc1ccc(OCC(=O)Nc2ccc(OCc3cc(=O)n4c(C)csc4n3)cc2)cc1C | -0.234 | –
C=CCNC(=O)c1ccc(C)c(Br)c1 | -2.07 | –
Cc1[nH]c2ccccc2c1/C=N\NC(=O)Cn1nnc(-c2ccccc2)n1 | -1.23 | –
CCOc1ccc(CCNC(=O)c2csc3c2CCCCC3)cc1 | -5.62 | –
COc1ccc(NC(=O)CCCN2C(=O)CCn3nc(-c4cn(C)c5ccccc45)cc32)cc1OC | -11.5 | –
COn1c(-c2ccc(Cl)cc2Cl)nc2ncccc21 | -4.94 | –
Cc1ccc(-n2c(SCC(=O)N3CCC(C(=O)O)CC3)nc3ccccc3c2=O)cc1C | – | 13.5 µM (active)
CCc1ccc(NC(=O)CN2C(=O)CSC2=O)cc1 | – | 10.7 µM (active)
Cc1ccc(S(=O)(=O)CC(=O)Nc2sc(C)c(C)c2C(N)=O)cc1 | 12 | –
COc1cccc(OC)c1C(=O)Nc1nnc(C(C)C)s1 | -4.11 | –
Cc1ccc(Nc2nnc(SC(C)C(=O)NC3CC3)s2)cc1 (stereo unspecified) | -20.7 | –
COc1cccc(N2CCN(S(=O)(=O)c3ccc4c(c3)CCCN4C(C)=O)CC2)c1 | -5.49 | –
C[C@@H]1C[C@@H]2O[C@H]2/C=C\C=C\C(=O)Cc2c(Cl)c(O)cc(O)c2C(=O)O1 | -3.44 | –
Cc1cccc(-n2ccnc2SCC(=O)Nc2cccc3ccccc23)c1C | -4.45 | –
Cc1ccc(C(=O)COC(=O)C(Cc2c[nH]c3ccccc23)NC(=O)c2ccc(Br)cc2)cc1 (stereo unspecified) | 0.131 | –
Cc1ccc(OCc2cc(C(=O)N(C)CCc3ccccc3)no2)cc1C | – | 23.9 µM (active)
S=C(NCc1ccc2c(c1)OCO2)NCc1ccco1 | -12.6 | –
Cc1oc2ncnc(N3CCCCC3)c2c1C(=O)N1CCN(c2cccc(Cl)c2)CC1 | -3.14 | –
CCCCN(C)CCCNC(=O)c1cc(-c2cccs2)nc2ccccc12 | -1.53 | –
O=S(=O)(Nc1ccc2cn[nH]c2c1)c1ccccc1 | -3.45 | –
Cc1cccc(N(C(=O)c2ccc(CN3CCOCC3)o2)C(C(=O)NC2CCCCC2)c2ccc(F)cc2)c1 (stereo unspecified) | 0.757 | –
O=C(Nc1ccccc1Cl)O/N=C(/c1ccccc1)c1ccccn1 | -8.09 | –
O=C(NC(=O)N1CCOCC1)c1ccccc1 | -2.28 | –

SMILES | activity change, negative = inhibition [%] | Potency
O=C(NCC1CCCO1)c1ccc(S(=O)(=O)Nc2ccc(F)cc2)cc1 (stereo unspecified) | 10.4 | –
Cc1[nH]n(-c2ccc([N+](=O)[O-])cc2)c(=O)c1C=NCCN1CCN(C(=O)c2ccccc2F)CC1 | -12 | –
CCCCOc1ccc(C(=O)Nc2cccc(-c3nc4ccccc4o3)c2C)cc1 | 0.726 | –
COc1ccc(-n2nc3c(c2NC(=O)c2ccc(N4C(=O)CCC4=O)cc2)CSC3)cc1 | 3.03 | –
CCOc1ccc(N(CC)C(=O)C2CCN(S(=O)(=O)c3cccc4nonc34)CC2)cc1 | 5.23 | –
O=C(Nc1ccccc1Br)c1cc(CN2CCCC2)on1 | -18.8 | –
c1csc(-c2nnc(COc3ncnc4sccc34)o2)c1 | 4 | –
O=C(CN1C(=O)NC2(CCOc3ccccc32)C1=O)NCc1ccc(F)cc1 (stereo unspecified) | -2.17 | –
Cc1nc(SCC(=O)N2CC(=O)Nc3ccccc32)c2c(C)c(C)sc2n1 | 1.77 | –
CNS(=O)(=O)c1cccc(C(=O)NCC2CCCCC2)c1 | 0.681 | –
CCOC(=O)c1c(NC(=O)CNC2CCCc3ccccc32)sc(C(N)=O)c1C (stereo unspecified) | -10.6 | –
CCOC(=O)Cn1c(=O)n(-c2ccccc2OC)c2nc(-c3cccc(F)c3)nc(C(N)=O)c21 | -8.14 | –
COc1ccc(C(=O)NNC(=O)c2cnccn2)cc1[N+](=O)[O-] | 6.8 | –
CCOC(=O)c1c(C)oc2ccc(N(C(=O)c3ccncc3)S(=O)(=O)c3ccc(CC)cc3)cc12 | 2.91 | –
COc1ccc(NC(=O)CSc2nc(NS(=O)(=O)c3ccc(C)cc3)cc(=O)[nH]2)cc1 | -1.83 | –
COC(=O)c1cc(NC(=O)c2ccco2)ccc1N1CCOCC1 | -2.45 | –
COc1cccc(-c2nc(CS(=O)(=O)CC(=O)N3CCN(c4cc(C)ccc4C)CC3)c(C)o2)c1 | -13.9 | –
CCOC(=O)CSc1nc2ccc(C)cc2[nH]1 | – | 16.9 µM (active)
CCOc1ccc(Nc2ncnc3scc(-c4ccc(OC)cc4)c23)cc1 | 3.74 | –
COc1ccc(C(=O)Nc2ccccc2C(=O)N/N=C/c2ccc(O)c(OC)c2)cc1 | – | 0.012 µM (active)
C=CCN(C(=O)Nc1ccc2c(c1)nc(C)n2C)c1ccccc1 | – | 15.1 µM (active)
COc1cc(OC)c(C(=O)NC2CCCCCC2)cc1OC | -18.4 | –
Cc1n[nH]c(=O)nc1N/N=C/c1cccs1 | -11.1 | –
